From PubChem BioAssay (NCI)
The panel holds about 83,000 compounds, 20% with a hit somewhere; the sample as a whole holds those more often.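 Plates (96-well) were seeded with cells, treated with compound at one concentration, and incubated for 48 hours before percent growth was determined.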 Unmarked numbers belong to inactive results. Activity calls are given as the source filed them. How the source made its calls: active means growth percent below 10; inactive means the rest.

test system: T-47D breast; test: NCI-60 one-dose screen, 48 h (100 = growth as untreated, 0 = no growth, -100 = all killed); details: 10 µM unless noted

| SMILES | growth |
| --- | --- |
| CS(=O)(=O)c1ccc(-c2nn(-c3ccccc3)cc2/C=N/NC(=O)c2ccncc2)cc1 | 90.8% |
| CC(C)=CCc1c2c(c(O)c3c1O[C@]14C(=C[C@@H]5C[C@H]1C(C)(C)O[C@@]4(C/C=C(/C)C(=O)O)C5=O)C3=O)CC(O)C(C)(C)O2 (stereo not given in full) | -10.2% (active) |
| C=C(C)C(=O)O[C@H]1C[C@@]2(C)OC(=CC2=O)/C(CO)=C\[C@H]2OC(=O)C(=C)[C@H]12 | -5.88% (active) |
| COc1ccc(-c2nnc(SCc3ccc(O)c4ncccc34)o2)cc1 | 27% |
| Nc1ccc(-c2nnc(SCc3ccc(O)c4ncccc34)n2-c2ccccc2)cc1 | 15.2% |
| CC(C)N=C(N/C(N)=N/c1nc2ccccc2s1)NC(C)C | 58.4% |
| CN1CCN(Cc2ccc(NC(=O)c3cncc(C#Cc4cnc5ccc(NC6CCOCC6)nn45)c3)cc2C(F)(F)F)CC1 | -66.2% (active) |
| COc1cc(/C=C/C(=O)c2ccc(NC(=O)CSc3nnc(-c4ccc5nc(-c6ccccc6)[nH]c5c4)o3)cc2)cc(OC)c1OC | 89% |
| CC(=O)c1ccc(NC(=O)COc2ccc(C3SCC(=O)N3c3ccc(Br)cc3)cc2)cc1 (stereo not given) | 88.7% |
| COc1ccc(Cn2cc3c(c2-c2ccccc2)CCCc2cnoc2-3)cc1 | 56.4% |
| O=C(CSc1ccc(-c2nc3ccccc3[nH]2)cn1)N1CCN(c2ccccc2F)CC1 | 16.7% |

test system: BT-549 breast; test: as above; details: 10 µM unless noted

| SMILES | growth |
| --- | --- |
| Cc1ccc(NC(=O)c2ccc(CN3CCN(C)CC3)c(C(F)(F)F)c2)cc1Oc1ccc(-c2[nH]nc3ncnc(N)c23)cc1 | 105% |
| COc1ccc([C@H]2c3[nH]c4ccccc4c3C[C@@H]3C(=O)N(C4CCN(Cc5ccccc5)CC4)CC(=O)N23)c(OC)c1 | 86.1% |
| IP(CCCSc1n(Cc2ccc3ccccc3c2)c(-c2ccccc2)c(-c2ccccc2)[n+]1Cc1ccc2ccccc2c1)(c1ccccc1)(c1ccccc1)c1ccccc1 | 20% |
| O=C1NC(=O)c2c1c1c3ccccc3ccc1c1[nH]c3ccccc3c21 | 7.84% (active) |
| COc1cc(/C=N/n2cnc3oc(-c4ccccc4)cc3c2=N)cc(CN2CCN(C)CC2)c1O | 120% |
| COC1=C(c2ccccc2)C(=O)C(OC)=C(c2ccccc2)C1=O | 104% |
| Cc1ccc(-c2csc(N/N=C/c3nc4ccccc4n3C3CC3)n2)cc1 | 73.1% |
| CC(C)=CCc1c(O)c(CC=C(C)C)c2c(c1O)C(=O)C1=C[C@@H]3C[C@H]4C(C)(C)O[C@@](C/C=C(\C)C(=O)O)(C3=O)[C@@]14O2 | -8.98% (active) |
| CN1CCN(c2nc(-c3csc(-c4ccncc4)n3)cc3ccccc23)CC1 | 83.5% |
| CN1C(=O)N(C)C2C1NN=c1s/c(=C\c3ccccn3)c(=O)n12 (stereo not given) | 99.2% |
| CC(C)SC1=NC(=C(C(=N1)NC2=ClC=CC=C2)C#N)C3=CC=CC=C3 | 110% |
| CC(=O)NC(C)(C)C(=O)N[C@@H](C)C(=O)NC(C)(C)C(=O)N[C@@H](C)C(=O)NC(C)(C)C(=O)N[C@@H](C)C(=O)N[C@@H](CCC(N)=O)C(=O)NC(C)(C)C(=O)N[C@H](C(=O)NC(C)(C)C(=O)NCC(=O)N[C@@H](CC(C)C)C(=O)NC(C)(C)C(=O)N1CCC[C@H]1C(=O)N[C@H](C(=O)NC(C)(C)C(=O)NC(C)(C)C(=O)N[C@@H](CCC(N)=O)C(=O)N[C@@H](CCC(N)=O)C(=O)N[C@H](CO)CC1CCCCC1)C(C)C)C(C)C | -4.41% [5 µM] (active) |
| Clc1ccc(-c2csc(N/N=C/c3nc4ccccc4n3C3CC3)n2)cc1 | 103% |
| O=C(NCCCNc1cc(-c2cn(-c3ccccc3)nc2-c2cccc(O)c2)ccn1)Nc1cc(C(F)(F)F)cc(C(F)(F)F)c1 | 84.9% |
| COc1ccc(-c2ccc3c4c(cccc24)C(=O)N(N2C(=O)c4cccc5cccc(c45)C2=O)C3=O)cc1 | 106% |
| Cc1cc(C(=O)Nc2ccc(SC#N)cc2)c(C)o1 | 75.4% |
| Oc1ccc(CSc2nnc(-c3cnccn3)o2)c2cccnc12 | 31.7% |
| O=C(O)c1ccc(-n2cc(CNc3ccc(Cl)cc3)c(-c3ccc(F)cc3)n2)cc1 | 101% |
| Cc1cn(-c2cc(NC(=O)c3cncc(C#Cc4cnc5ccc(OCCCS(C)(=O)=O)nn45)c3)cc(C(F)(F)F)c2)cn1 | -1.88% (active) |
